In PubChem BioAssay (EPA / NIEHS):
More than one record can exist for a structure, and the calls need not agree. Calls of active or inactive are those of the source. The calls were made as follows: active = hit-call score of the fitted dose curve at least 0.9, where 1 is the maximum; inactive = score below 0.9.

What was measured:
[1] = BSK_3C_SRB: Viability Assessment in the BioMAP Diversity Plus: 3C Assay (AID 2283023); settings: primary human endothelial cells (HUVEC);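 also: fitted both ways against DMSO so a hit may be signal rise or drop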
Outline: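 Human umbilical vein endothelial cells in the 3C system, treated 24 h. Total protein measured by 0.1% sulforhodamine B staining after 10% TCA fixation, read at 560 nm; bidirectional fit versus DMSO.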

[2] = read-out: Matrix Metallopeptidase 1 (MMP1), MMP1 (gene 4312); assay: BSK_BE3C_MMP1: BioMAP Diversity Plus: BE3C Assay for Matrix Metallopeptidase 1 (MMP1) Biomarker Activity (AID 2283024); settings: primary human bronchial epithelial cells; actives raise or lower the signal
Outline: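 ELISA measurement of MMP-1 after 24 h compound exposure of primary human bronchial epithelial cells. Changes in either direction fitted relative to DMSO; parallel SRB staining checked overt cytotoxicity.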

[3] = read-out: Pselectin, SELP (gene 6403); assay: BSK_4H_Pselectin: BioMAP Diversity Plus: 4H Assay for Pselectin Biomarker Activity (AID 2283026); settings: primary human endothelial cells (HUVEC); actives raise or lower the signal
Outline: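 ELISA of surface P-selectin on HUVEC, 24 h after dosing, with parallel SRB staining (0.1% after 10% TCA fixation, 560 nm) for overt cytotoxicity. Activity fitted in both directions relative to DMSO.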

[4] = BSK_4H_SRB: Viability Assessment in the BioMAP Diversity Plus: 4H Assay (AID 2283027); settings: primary human endothelial cells (HUVEC);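 also: cells exposed to compound for 24 h before staining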;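 as to AC50: curves fitted both ways versus DMSO so AC50 may be loss or gain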
Outline: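 Cytotoxicity readout: sulforhodamine B (0.1%) staining of total protein after 10% TCA fixation, measured at 560 nm in human umbilical vein endothelium at 24 h. DMSO set the baseline; fitting was bidirectional.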

[5] = BSK_BE3C_SRB: Viability Assessment in the BioMAP Diversity Plus: BE3C Assay (AID 2283028); settings: primary human bronchial epithelial cells;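 as to AC50: fitted both ways so AC50 may mark signal gain or loss versus DMSO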
Outline: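 Human bronchial epithelial primary cells in confluent culture, 24 h after chemical dosing; total protein by 0.1% SRB staining after 10% TCA fixation, read at 560 nm. Bidirectional fitting versus DMSO baseline.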

[6] = read-out: Thrombomodulin, THBD (gene 7056); assay: BSK_3C_Thrombomodulin: BioMAP Diversity Plus: 3C Assay for Thrombomodulin Biomarker Activity (AID 2283029); settings: primary human endothelial cells (HUVEC); actives raise or lower the signal
Outline: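 ELISA measurement of thrombomodulin on HUVEC surface 24 h after chemical dosing; activity fitted in both directions relative to DMSO vehicle.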

[7] = read-out: Urokinase-type plasminogen activator receptor (uPAR), PLAUR (gene 5329); assay: BSK_4H_uPAR: BioMAP Diversity Plus: 4H Assay for Urokinase-type plasminogen activator receptor (uPAR) Biomarker Activity (AID 2283030); settings: primary human endothelial cells (HUVEC); actives raise or lower the signal
Outline: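 Human umbilical vein endothelial cells in the 4H system, 24 h after chemical dosing. Cell-surface uPAR measured by ELISA, fitted in both directions versus DMSO; cytotoxicity checked by SRB total protein in parallel cultures.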

[8] = read-out: Vascular endothelial growth factor receptor 2 (Homo sapiens) (UniProt P35968); assay: BSK_4H_VEGFRII: BioMAP Diversity Plus: 4H Assay for Vascular endothelial growth factor receptor 2 (VEGFR2) Biomarker Activity (AID 2283031); settings: primary human endothelial cells (HUVEC); actives raise or lower the signal;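 as to AC50: cell-surface VEGFR2 protein level quantified by ELISA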
Outline: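 Primary human umbilical vein endothelial cells (4H system), 24 h exposure; cell-surface VEGFR2 measured by ELISA. Bidirectional fitting versus DMSO; cytotoxicity checked in parallel by SRB total-protein staining.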

[9] = read-out: Human Leukocyte Antigen - DR isotype (HLADR), HLA-DRA (gene 3122); assay: BSK_BE3C_HLADR: BioMAP Diversity Plus: BE3C Assay for Human Leukocyte Antigen - DR isotype (HLADR) Biomarker Activity (AID 2283032); settings: primary human bronchial epithelial cells; actives raise or lower the signal
Outline: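 Cell-surface HLA-DR ELISA readout at 24 h after dosing in the BE3C primary human lung bronchial epithelial system; gain or loss of signal against DMSO, with parallel sulforhodamine B staining of total protein for overt cytotoxicity.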

[10] = BSK_3C_Vis: BioMAP Diversity Plus: 3C Assay for Morphology Visualization (AID 2283025); settings: primary human endothelial cells (HUVEC);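 also: fitted both ways so gain or loss versus DMSO counts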;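 as to AC50: light microscopy image of cell morphology used as background control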
Outline: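 Light-microscopy visualization of HUVEC cultures at 24 h post-treatment, with DMSO as baseline for bidirectional fitting.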

Measured: AC50

CCCCC(CC)CN1C(=O)C2C3C=CC(C3)C2C1=O (centres undefined)
inactive: [3] | [4] | [6] | [7] | [8]
active: [1] 16.9 µM | [2] 15.9 µM | [5] 17.3 µM | [9] 15.7 µM

CCSC(=O)N(CC(C)C)CC(C)C
inactive: [1] | [2] | [10] | [3] | [4] | [5] | [6] | [7] | [8] | [9]

CCCCOCCOCCOCc1cc2c(cc1CCC)OCO2
inactive: [2] | [10] | [3] | [4] | [5] | [6] | [7] | [8] | [9]
active: [1] 21 µM

CCC(O)=C1C(=O)CC(C(=O)O)CC1=O (centres undefined)
inactive: [1] | [2] | [10] | [3] | [4] | [5] | [6] | [7] | [8] | [9]

Oc1ccc(C(c2ccc(O)cc2)C(Cl)(Cl)Cl)cc1
active: [1] 16.4 µM | [2] 33.1 µM | [10] 29.4 µM | [3] 20 µM | [4] 19.3 µM | [5] 30.2 µM | [6] 6.1 µM | [7] 31.4 µM | [9] 26.5 µM

CCOC(=O)C(C)Oc1ccc(Oc2cnc3cc(Cl)ccc3n2)cc1 (centres undefined)
inactive: [1] | [2] | [3] | [4] | [5] | [6] | [7] | [8] | [9]

CCOC(=O)[C@H](C)Oc1ccc(Oc2nc3ccc(Cl)cc3o2)cc1
inactive: [1] | [2] | [3] | [4] | [5] | [6] | [7] | [8] | [9]

O=C(c1ccc(O)cc1O)c1ccc(O)cc1O
inactive: [1] | [2] | [10] | [3] | [4] | [5] | [6] | [7] | [8] | [9]

CN(C)C(=O)Nc1ccc(Cl)c(Cl)c1
inactive: [1] | [2] | [3] | [4] | [5] | [6] | [7] | [8] | [9]

CCCCOC(=O)C(C)Oc1ccc(Oc2ccc(C(F)(F)F)cn2)cc1 (centres undefined)
inactive: [1] | [2] | [3] | [4] | [5] | [6] | [7] | [8] | [9]

CC(C)(c1ccc(O)cc1)c1ccc(O)cc1
inactive: [1] | [2] | [3] | [4] | [5] | [6] | [7] | [8] | [9]
active: [1] 14.2 µM | [5] 24 µM

COc1nc(C)nc(NC(=O)NS(=O)(=O)c2ccccc2OCCCl)n1
inactive: [1] | [2] | [3] | [4] | [5] | [6] | [7] | [8] | [9]

C[C@]12C[C@H](O)[C@H]3[C@@H](CCC4=CC(=O)CC[C@@]43C)[C@@H]1CC[C@@H]2C(=O)CO
inactive: [1] | [2] | [10] | [3] | [4] | [5] | [6] | [7] | [8] | [9]

CCCN(CCC)c1c([N+](=O)[O-])cc(C(F)(F)F)c(N)c1[N+](=O)[O-]
inactive: [2]
active: [1] 30.6 µM | [10] 16.3 µM | [3] 30.3 µM | [4] 31.5 µM | [5] 16.4 µM | [6] 2.15 µM | [7] 33.1 µM | [8] 32.3 µM | [9] 11.6 µM

Cc1nn(C)c(Oc2ccccc2)c1C=NOCc1ccc(C(=O)OC(C)(C)C)cc1
inactive: [8]
active: [1] 9.91 µM | [2] 4.59 µM | [10] 15.2 µM | [3] 12.9 µM | [4] 16.3 µM | [5] 12 µM | [6] 5.41 µM | [7] 30.6 µM | [9] 0.814 µM
